This passage reports growth results from PubChem BioAssay (NCI).

Test systems include HCT-15 colon; HT29 colon; SNB-75 CNS; SNB-19 CNS; U251 CNS; PC-3 prostate; SK-MEL-5 melanoma; UACC-62 melanoma; LOX IMVI melanoma; SK-MEL-28 melanoma; SK-MEL-2 melanoma; EKVX NSCLC; SN12C renal; UO-31 renal; TK-10 renal; ACHN renal; CAKI-1 renal; A498 renal; CCRF-CEM leukemia; MOLT-4 leukemia.
Holding throughout (test): NCI-60 one-dose screen, 48 h (100 = growth as untreated, 0 = no growth, -100 = all killed)
Common to all, as to settings: 10 µM unless noted

Compounds without any hit were thinned out: in the full panel of roughly 83,000, 20% have a hit.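 Treatment: one concentration, 48 hours, 96-well format. Scoring: percent growth, with anything below 10 considered active.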 Values without a mark were called inactive. Activity calls are given as the source filed them.

Regarding `OC(c1cccc(C(F)(F)F)c1)c1cnccc1NC1CCCCC1` (stereo not drawn), the growth with HCT-15 colon is 81.3%; with HT29 colon, 37.9%; in the assay on SNB-75 CNS it was 72.1%; in the assay with SNB-19 CNS it was 89.3%; with U251 CNS, 76%; with PC-3 prostate it was 69.4%. Also, the growth in the assay with SK-MEL-5 melanoma was 69.6%; in the assay with UACC-62 melanoma, 74%; with LOX IMVI melanoma it was 82.4%; with SK-MEL-28 melanoma, 98.4%; in the assay on SK-MEL-2 melanoma it was 92.6%; with EKVX NSCLC, 77.6%. Further, the growth was 73.5% in the assay on SN12C renal; 52.2% in the assay on UO-31 renal; 82.7% in the assay with TK-10 renal; 87.2% in the assay with ACHN renal; 69.5% in the assay on CAKI-1 renal; 77.4% in the assay on A498 renal. Moreover, the values for the growth in the assay on CCRF-CEM leukemia and in the assay on MOLT-4 leukemia were 62% and 71.6%, respectively.

As to `[O-][n+]1c(Cl)cc(Cl)c2ccccc21`, the growth in the assay on HCT-15 colon was 99.8%; with HT29 colon it was 122%; in the assay on SNB-75 CNS, 101%; in the assay on SNB-19 CNS it was 102%; in the assay with U251 CNS it was 92.9%; in the assay on PC-3 prostate, 81.2%. The growth in the assay with SK-MEL-5 melanoma is 109%; in the assay on UACC-62 melanoma it was 98.9%; in the assay with LOX IMVI melanoma, 97.4%; with SK-MEL-28 melanoma it was 104%; in the assay with SK-MEL-2 melanoma it was 123%; with EKVX NSCLC, 76.9%. For the same molecule, the growth in the assay with SN12C renal is 101%; with UO-31 renal, 78.5%; with TK-10 renal it was 125%; in the assay on ACHN renal it was 99.5%; in the assay with CAKI-1 renal, 92.6%; with A498 renal it was 73.2%. The growth in the assay with CCRF-CEM leukemia is 87.5%; with MOLT-4 leukemia it was 88.7%.

Consider `Cc1ccc(-n2nc3c(c(C#N)c2=O)CC(c2ccccc2[N+](=O)[O-])C([N+](=O)[O-])=C3O)cc1` (stereo not drawn), for which the growth with HCT-15 colon was 84.1%; in the assay with HT29 colon, 113%; with SNB-75 CNS it was 80.1%; in the assay with SNB-19 CNS it was 92.3%; in the assay on U251 CNS it was 91.3%; in the assay on PC-3 prostate, 88.3%. Also, the growth is 87.5% in the assay on SK-MEL-5 melanoma; 78.3% in the assay with UACC-62 melanoma; 82.9% with LOX IMVI melanoma; 98.4% with SK-MEL-28 melanoma; 98.8% in the assay with SK-MEL-2 melanoma; 77.1% with EKVX NSCLC. Moreover, the growth with SN12C renal was 91.8%; in the assay on UO-31 renal, 61.8%; in the assay with TK-10 renal it was 115%; in the assay on ACHN renal it was 86.4%; in the assay with CAKI-1 renal, 77.4%; with A498 renal, 95.9%. The growth in the assay on CCRF-CEM leukemia is 88.2%; in the assay with MOLT-4 leukemia it was 87.6%.

For `OCc1cnccc1NCCCOc1ccccc1`, the growth is 105% with HCT-15 colon; 102% in the assay on HT29 colon; 99.6% in the assay on SNB-75 CNS; 94.9% in the assay with SNB-19 CNS; 98.2% with U251 CNS; 96% in the assay on PC-3 prostate. In addition, the growth in the assay with SK-MEL-5 melanoma was 97.1%; in the assay on UACC-62 melanoma, 90.5%; with LOX IMVI melanoma, 99.4%; with SK-MEL-28 melanoma, 109%; in the assay on SK-MEL-2 melanoma it was 107%; in the assay with EKVX NSCLC, 105%. In addition, the growth in the assay with SN12C renal was 94.3%; with UO-31 renal, 87.9%; with TK-10 renal, 92.5%; with ACHN renal it was 108%; in the assay with CAKI-1 renal it was 95.7%; in the assay with A498 renal, 91.9%. Further, the figures for the growth with CCRF-CEM leukemia and with MOLT-4 leukemia were 88.8% and 96.6%, respectively.

Regarding `Oc1cccc(CCc2ccc(Oc3cc(CCc4cccc(O)c4)cc(O)c3O)cc2)c1`, the growth with HCT-15 colon was 39.1%; in the assay on HT29 colon, 99.2%; with SNB-75 CNS, 72.8%; with SNB-19 CNS, 89%; in the assay on U251 CNS it was 74.5%; in the assay with PC-3 prostate, 63.5%. The growth in the assay with SK-MEL-5 melanoma was 70.2%; in the assay on UACC-62 melanoma, 73.3%; with LOX IMVI melanoma it was 62.7%; in the assay with SK-MEL-28 melanoma it was 88.6%; in the assay with SK-MEL-2 melanoma, 84.1%; in the assay on EKVX NSCLC, 85.1%. In addition, the growth with SN12C renal is 67.9%; in the assay on UO-31 renal, 36.4%; with TK-10 renal it was 111%; in the assay with ACHN renal it was 77.1%; with CAKI-1 renal, 52.7%; in the assay on A498 renal, 95.2%. Also, the results for the growth with CCRF-CEM leukemia and in the assay on MOLT-4 leukemia were 24.1% and 18%, respectively.

As for `O=C1/C=C/[C@@H](O)[C@@H]2C[C@@H](O)C[C@H]2/C=C/CCC[C@H](CCc2ccc3ncccc3c2)O1`, the growth in the assay on HCT-15 colon was 6.02% (active); with HT29 colon it was -19.6% (active); in the assay with SNB-75 CNS, 33.2%; in the assay on SNB-19 CNS it was 28.9%; with U251 CNS, 21.7%; in the assay with PC-3 prostate, 18.3%. In addition, the growth with SK-MEL-5 melanoma was -95.8% (active); in the assay with UACC-62 melanoma it was 4.66% (active); in the assay on LOX IMVI melanoma, -66.5% (active); with SK-MEL-28 melanoma it was -0.806% (active); in the assay on SK-MEL-2 melanoma it was -18.3% (active); in the assay with EKVX NSCLC it was 3.05% (active). In addition, the growth in the assay on SN12C renal was 6.22% (active); with UO-31 renal, -0.158% (active); in the assay on TK-10 renal it was -23.9% (active); in the assay on ACHN renal it was 5.12% (active); in the assay on CAKI-1 renal, -10.2% (active); in the assay on A498 renal, -36.4% (active). Besides, the growth was 7.39% (active) with CCRF-CEM leukemia and -35.7% (active) with MOLT-4 leukemia.

Consider `CCN(CC)CCOc1ccc(NC(=O)C(C(C)C)N2C(=O)/C(=C/c3ccc(Br)cc3)SC2=S)cc1` (stereo not drawn), for which the growth in the assay with HCT-15 colon is -40.9% (active); in the assay with HT29 colon, -5.87% (active); in the assay on SNB-75 CNS, 66%; in the assay with SNB-19 CNS, 57.6%; with U251 CNS, 71.7%; in the assay on PC-3 prostate, 64.5%. In addition, the growth in the assay with SK-MEL-5 melanoma is 89.2%; with UACC-62 melanoma, 95.3%; in the assay on LOX IMVI melanoma, 62.9%; with SK-MEL-28 melanoma, 89%; in the assay on SK-MEL-2 melanoma, 101%; in the assay on EKVX NSCLC, 90%. Also, the growth in the assay on SN12C renal is 73.3%; in the assay with UO-31 renal it was 74.5%; in the assay on TK-10 renal, 95.6%; in the assay with ACHN renal it was 62.1%; with CAKI-1 renal, 81%; in the assay on A498 renal, 99.5%. The growth with CCRF-CEM leukemia was -16.7% (active); with MOLT-4 leukemia, 3.96% (active).

Regarding `COc1cc(CC(=O)n2ncc3ccc(N)cc32)cc(OC)c1OC`, the growth in the assay with HCT-15 colon was 88.2%; in the assay on HT29 colon it was 109%; in the assay on SNB-75 CNS, 87.3%; in the assay with SNB-19 CNS it was 101%; in the assay with U251 CNS, 98.4%; with PC-3 prostate, 88.2%. Besides, the growth in the assay on SK-MEL-5 melanoma is 92.9%; in the assay with UACC-62 melanoma it was 92.9%; with LOX IMVI melanoma, 90.1%; in the assay with SK-MEL-28 melanoma it was 99.9%; with SK-MEL-2 melanoma, 98%; in the assay on EKVX NSCLC it was 91.8%. In addition, the growth was 107% in the assay on SN12C renal; 70.2% in the assay with UO-31 renal; 108% with TK-10 renal; 94.9% in the assay with ACHN renal; 85.9% in the assay with CAKI-1 renal; 101% in the assay with CCRF-CEM leukemia.
